Sequences and labels used below:
B1: ENSMUSG00000034801.154|Sos2|134:138;197:201;231:235 (ssRNA)
RNA: GGGAGUUCUACAGUCCGACGAUCGCUUCGAUAUCCGCAUGCUAUUGUUUGGUUUUUACAUCUAGGAGACUUAGGAAUAAUACCCACUGUUCUUAAACUCUUUGAGACCAUGUCUUAAAUGUCAGUAUUUGCUGCUGAAGACAAAAACGGAAAAUAGAAUGAAAUAAUAGAAUGCACACACAUUAUUAUUUUGUUAAAAUUAUAAACAGUUCUACAUAACCUGAUUAUAGAAGAAGGGCAACACAUCAUUAAGAUGUGCCUUUUGUUUUGCAGUCAUACGUGUUUAGCUAAUCAUUGUUUAGCUCUCUUGCGGUCGCACUAGUGUGGAAUUCUCGGGUGUCAAGG
B2: ENSMUSG00000028439.239|Fam219a|33:39;67:71;117:126;145:149 (ssRNA)
RNA: GGGAGUUCUACAGUCCGACGAUCGCUUCGAUAUCCGCAUGCUAUCACAGGAGUUUCUGCAAAAGACUAUGACAUCACACACACUGUGGUCUCACGAGGUACCUGGAGGUCAUACUGCACGGACAUGGGAAGUACGUGAAGAUUUAUUUCGGGAAAAGUGCACACACACAAGCUGUACUGGGUGUCAUCAUACCUGUUGCUUCUGCUGCUGGUCUGGUCUGAGGGAGGAAAGCUGAGGCUGUAGCUCAGUGAGAUGGUGGCUCUCCCAUGGCUGAAGACAAGUGCAAGCAGAGAGAGCCUCAGGCUCUUGCGGUCGCACUAGUGUGGAAUUCUCGGGUGUCAAGG
B3: ENSMUSG00000031028.61|Tub|157:169;187:191 (ssRNA)
RNA: GGGAGUUCUACAGUCCGACGAUCGCUUCGAUAUCCGCAUGCUAUCAGUCCCCUGCUGCAGUGGUGUUAUCACACCGGAAAGCCUCUUCACCUGGAGGUACAGAGGGAGAGGAAGCACAAGCCUGGCUGCUGUGGCUCAGCCAUCCACUCAGCCUACGAGUCAGAGACAGUGGGUGUCCCGGGAAGCAGGGGUACAGUGACACACACACAUACUACAGGGCACUCAAGCUCAUACUAGAAAAAGCUCUGGUGGUCAGCAGAAAGCACUCCCACUUCAAAAGGGCCCAUUAGGCCCAAAGGGGGUCUCUUGCGGUCGCACUAGUGUGGAAUUCUCGGGUGUCAAGG
B4: ENSMUSG00000032194.9|Kank2 (ssRNA)
RNA: GGGAGUUCUACAGUCCGACGAUCGCUUCGAUAUCCGCAUGCUAGAGUGAAUACAGGGAGGAGCCAGUGAGUCCCCCAGGACCCACCAGCCACAAGCCACGCAUCAAACCGUCCCUCCUCCAUCCCUCUGUCCCAUUCUGCCUCGGCAUUCCUCAGCCCCUGAACUUCCCUGAGGGAGCCCUGACAUCUACCAGGCUCAAGCUCCUGGAAGCCUUUCCCAGCACCCUGGGUUCAAAGCCAGAAAGCCAAGCUACAUUCUCCUCCCAGUUGGCACCAGUUGACAACGCCUUGGGUGUGGGUUUCUCUCUUGCGGUCGCACUAGUGUGGAAUUCUCGGGUGUCAAGG
B5: ENSMUSG00000061578.1396|Ksr2 (ssRNA)
RNA: GGGAGUUCUACAGUCCGACGAUCGCUUCGAUAUCCGCAUGCUAAAGUAUAUAUACCUAUAAAUGCUAUAUAUAUUAUAUAUGUGUAUAUACAUAAAGACUACUUCUUGUACAGCCCUCCACGGACCUCAGGCCCACUGUUUUCUCCAUGUCUGUCUGUACUGACUGUUGCAGAAUGAGCUGAUGUAUGAUCUUGAUUCUCCAUUUUCCUUCUGGACCACAUGUCUCUUCCUUUUCCUUUUUAGAUCUGUCUUGCUCUCUGUCUCUCUCACUCAUUGCCAACAUGUUGCUGGGAAAGAAUAUUUCUCUUGCGGUCGCACUAGUGUGGAAUUCUCGGGUGUCAAGG
B6: ENSMUSG00000043670.80|Diras1|67:72 (ssRNA)
RNA: GGGAGUUCUACAGUCCGACGAUCGCUUCGAUAUCCGCAUGCUACUGGCUAAGGAACUGCUCAUCCCAGUCAGGCCCAGAGAGGUUACCUUGCCUCUCCAUCUCUGUCCCACACACCCCAGCCAUGCCCACUGUCCCUGUCCCUCACAUUCUAUCACUGUGACCUCUGGGGAGUGCCCAUUGACCUCAUCUUCCUUCACUAAUAUCUUAUUUCUUUCACCUGAUCCUGUCCUUUCCCCGUGACCUCUGACCUGUGGCCUUCCCUGGGUCCAGAACACCCCUGUCCUCUCCUGUCUGCACACCAGCUCUUGCGGUCGCACUAGUGUGGAAUUCUCGGGUGUCAAGG
B7: ENSMUSG00000090935.729|Synj2bp (ssRNA)
RNA: GGGAGUUCUACAGUCCGACGAUCGCUUCGAUAUCCGCAUGCUAAUCAACCUCCAGUAACAUAUGUGGUUAGUAAGUGCUUCAGCUUGUGUAGCCAUUAAUAACCAAGUCAUAGGAUUGUGAAUCUAAAAUACUCCUGGGUAAAAUUUGUAUUAGAAUGGAAAAAAAAAUGAGGGUCAGAAAGGUGAGCUAACUUCAAGUUAGAUACUCCCCUCUAUUUUGGUCUCAAAUUUGUUUUAGUGUGUCCACAACAUGAAAACAUACAAAAACUAUAUUUUAAAAAUCAGUUUACUUUCAUCUUUUCUCUCUUGCGGUCGCACUAGUGUGGAAUUCUCGGGUGUCAAGG
B8: ENSMUSG00000022095.164|Fam160b2|44:48 (ssRNA)
RNA: GGGAGUUCUACAGUCCGACGAUCGCUUCGAUAUCCGCAUGCUAGGCUAGGCCGAGACACAAGCAGAUAGCUCUGGCAUUGUUCUUCCAUACUCCUCCAUGGCUGGGGCUGCUACCUCACCCGGCCUGAAUCUGUCUCAACCUGCAAGAGCACUCGGGCGGCGCCAGGCAUUACCUCACAACAGGCCUGCAGUUGUUGGCUUCCCUCCUGGGCAAGGAGGAGCAGGCCAGAGCCCCUUUUGCUUCCUUUUCCUGCCCAUGCCACCUCUCGAAGCCGGGCACAGGUUGCCAGGAGGUGACAUGAACUCUUGCGGUCGCACUAGUGUGGAAUUCUCGGGUGUCAAGG
B9: ENSMUSG00000004113.278|Cacna1b|87:91;151:155;229:260 (ssRNA)
RNA: GGGAGUUCUACAGUCCGACGAUCGCUUCGAUAUCCGCAUGCUAAAGUCAGGCCCCUGGCUUAGCACUAGAAAAAAUAAAACCUCAUGGCUGCUUUGCAAAGGGAAAACCCAUGCUCAGGAAGGUGUUCACACACCACAGAUAGCUGGGAGGCCACGAGAGAAAGGUUGCACACAGACAGGCAGGCACUCCUUGCACACGUCUCUCUGUUUUGAAACUUCUGAUGACUUCUUGGUGGCUUGUUGUCUUCUACCCCAUGUUUCUCACAGGAUCACACACACACACACACACACACACACACACACCUCUUGCGGUCGCACUAGUGUGGAAUUCUCGGGUGUCAAGG
B10: ENSMUSG00000022095.187|Fam160b2 (ssRNA)
RNA: GGGAGUUCUACAGUCCGACGAUCGCUUCGAUAUCCGCAUGCUAAGGCCUGCAGUUGUUGGCUUCCCUCCUGGGCAAGGAGGAGCAGGCCAGAGCCCCUUUUGCUUCCUUUUCCUGCCCAUGCCACCUCUCGAAGCCGGGCACAGGUUGCCAGGAGGUGACAUGAAAGAGGAGGAAACUCCAUGACCUCUACAUCCCCCGCAGUCCUCCCAGCGGGGGAGGACUUCUCUGCUGCUCCGAAGAACAUCAUGCACUCCUGUGUGUGUGUGUGAGUGUGUGUGUGUGUGUGUGUGUGUGUGUGUGUGCUCUUGCGGUCGCACUAGUGUGGAAUUCUCGGGUGUCAAGG
B11: ENSMUSG00000022095.189|Fam160b2 (ssRNA)
RNA: GGGAGUUCUACAGUCCGACGAUCGCUUCGAUAUCCGCAUGCUAGUUGGCUUCCCUCCUGGGCAAGGAGGAGCAGGCCAGAGCCCCUUUUGCUUCCUUUUCCUGCCCAUGCCACCUCUCGAAGCCGGGCACAGGUUGCCAGGAGGUGACAUGAAAGAGGAGGAAACUCCAUGACCUCUACAUCCCCCGCAGUCCUCCCAGCGGGGGAGGACUUCUCUGCUGCUCCGAAGAACAUCAUGCACUCCUGUGUGUGUGUGUGAGUGUGUGUGUGUGUGUGUGUGUGUGUGUGUGUGUAUGUGUGUGUACUCUUGCGGUCGCACUAGUGUGGAAUUCUCGGGUGUCAAGG
B12: ENSMUSG00000022095.188|Fam160b2 (ssRNA)
RNA: GGGAGUUCUACAGUCCGACGAUCGCUUCGAUAUCCGCAUGCUAGCAGUUGUUGGCUUCCCUCCUGGGCAAGGAGGAGCAGGCCAGAGCCCCUUUUGCUUCCUUUUCCUGCCCAUGCCACCUCUCGAAGCCGGGCACAGGUUGCCAGGAGGUGACAUGAAAGAGGAGGAAACUCCAUGACCUCUACAUCCCCCGCAGUCCUCCCAGCGGGGGAGGACUUCUCUGCUGCUCCGAAGAACAUCAUGCACUCCUGUGUGUGUGUGUGAGUGUGUGUGUGUGUGUGUGUGUGUGUGUGUGUGUAUGUGCUCUUGCGGUCGCACUAGUGUGGAAUUCUCGGGUGUCAAGG
B13: ENSMUSG00000061578.732|Ksr2 (ssRNA)
RNA: GGGAGUUCUACAGUCCGACGAUCGCUUCGAUAUCCGCAUGCUAGGGGUCAUUGUUCAAUCCUGUAUCAAGACCUUGGAGUUGUCUAAGGCUGUGGGUUUUAAAUACCUGCUGCAGGCCUCCCAUCUCUGGCUCUUUGUUUCCACUCUGGCCCAAGUUUGAGUCUCCAUAUGGGCCCUUCCUGUCCUCAUGCCCUGCCUGUCUUCAUUCCACCCAUCCACCCUCCUAAGGAUUGGUCUUGUUCCGAGAGUGAUCCUGGUAACGCCAAGCCUCCCUCUGCCCCUGUGUUGGCUUCUGUGACGGACCUCUUGCGGUCGCACUAGUGUGGAAUUCUCGGGUGUCAAGG

Whole data set: some 9,900 sequences, median “r (bound/input frequency ratio)” near 0.7, cut for the highest 2% near 6.5. This excerpt belongs to a sample that is enriched for the highest values.

The target of the experiment is TDP-43 (Homo sapiens, UniProt Q13148 1-414). Description: RNA Bind-n-Seq with designed 260-mer pool; 25 mM Tris-HCl, 150 mM KCl, 3 mM MgCl2, BSA (printed 500 mg/mL), 20 units/mL SUPERase IN; pH not stated; 500 nM RNA pool, 1 h, 4 C; TDP-43 5, 50, 500 nM; high values mean tight binding. The settings on record: protein: recombinant; tags: SBP (GST cleaved off with PreScission; pGEX-GST-SBP). The essentials: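 Binding (R) is the ratio of each oligo's mapped-read-normalized abundance in the bound fraction to its abundance in the input. To obtain it, SBP-tagged recombinant TDP-43 (5, 50 or 500 nM) on streptavidin beads was incubated with 500 nM of an in vitro-transcribed 260-nt 3′ UTR oligo pool for 1 h at 4 °C in 25 mM Tris-HCl, 150 mM KCl, 3 mM MgCl2, BSA and SUPERase IN. The RNA retained after washing was released with biotin, then reverse transcribed, amplified by PCR and sequenced.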
Sequence of TDP-43 (Q13148 whole entry): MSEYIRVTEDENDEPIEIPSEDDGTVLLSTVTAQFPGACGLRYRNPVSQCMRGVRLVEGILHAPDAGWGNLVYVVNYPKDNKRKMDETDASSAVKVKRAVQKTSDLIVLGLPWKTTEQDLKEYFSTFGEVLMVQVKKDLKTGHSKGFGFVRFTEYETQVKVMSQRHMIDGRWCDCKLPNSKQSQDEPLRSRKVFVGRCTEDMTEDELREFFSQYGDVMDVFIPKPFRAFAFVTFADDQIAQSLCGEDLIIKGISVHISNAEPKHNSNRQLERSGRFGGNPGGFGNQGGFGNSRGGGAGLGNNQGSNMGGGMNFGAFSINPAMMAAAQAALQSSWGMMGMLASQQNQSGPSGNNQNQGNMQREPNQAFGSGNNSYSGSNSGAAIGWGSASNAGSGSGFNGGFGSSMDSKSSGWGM
Regarding B1, the binding signal was 0.018 R (bound/input frequency ratio). Consider B2, for which the binding signal is 1.35 R (bound/input frequency ratio). Regarding B3, the binding signal was 0.59 R (bound/input frequency ratio).

Turning to B4, the binding signal is 1.04 R (bound/input frequency ratio). With B5, the binding signal was 0.176 R (bound/input frequency ratio).

B6: the binding signal was 2.36 R (bound/input frequency ratio). Take B7: the binding signal is 0.0597 R (bound/input frequency ratio).

With B8, the binding signal is 0.529 R (bound/input frequency ratio). For the molecule B9, the binding signal was 1.82 R (bound/input frequency ratio). The result for B10 reads 6.28 R (bound/input frequency ratio); that for B11, 5.45 R (bound/input frequency ratio). Turning to B12, the binding signal is 7.09 R (bound/input frequency ratio). Consider B13, for which the binding signal is 1.54 R (bound/input frequency ratio).

Source of the values: publication PMC12864922, “TDP-43 directly inhibits mRNA accumulation in neurites through modulation of mRNA stability”.
